Screens deposited in PubChem by Broad Institute.
Compounds with a hit are over-represented: about 6.7% of the library has one in this group of screens.
Pf Dd2 growth = inhibitors of Plasmodium falciparum Dd2 growth. P. falciparum Dd2 growth, SYBR Green, 72 h; stronger effect = lower value. actives 2.3% (n = 94,000). activity change, % at 10 µM; in the data active means activity change below about -80%; inconclusive means no clear call, values can overlap the other calls
C diff growth = blocks growth of Clostridium difficile. Clostridium difficile clinical isolate growth, OD600, 24 h; stronger effect = lower value. growth activity, negative = inhibition, % at 16 µg/mL (by protocol). actives 0.25% (n = 86,000);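 active means mean growth activity at or below -80% and every replicate also at or below -80%; inconclusive means mean at or below -80% but some replicate above -80%; inactive means mean growth activity above -80%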;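 further: 0% = DMSO wells and -100% = levofloxacin 16 µg/mL wells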
T cruzi growth-1 = inhibitors of T. cruzi proliferation. inhibition, % at 8.34 µM. T. cruzi beta-gal in NIH3T3, GalScreen luminescence, 90 h. actives 5.9% (n = 77,000). AID 624255;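 active means mean inhibition above about 93%, with at least 55% of replicates each passing it, limit read from the data, passing the limit was not always enough; inconclusive means only one of those two conditions holds; inactive means neither condition holds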
T cruzi growth-2 = Trypanosoma cruzi proliferation inhibition; actives 72% (n = 5,600); inhibition, % at 8.35 µM; AID 651739; shares compounds with T cruzi growth-1; T. cruzi beta-gal in NIH3T3, GalScreen luminescence, 90 h;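 active means mean replicate inhibition above about 95% and at least 55% of replicates individually reaching it, limit read from the data; inconclusive means only one of the two criteria is met; inactive means neither criterion is met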
T cruzi growth-3 = inhibitors of T. cruzi proliferation; T. cruzi beta-gal in NIH3T3, GalScreen luminescence, 90 h; inhibition, % at 2.09 µM; AID 651740; shares compounds with T cruzi growth-1; actives 21% (n = 5,600);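 active means mean inhibition above about 95%, with at least 55% of replicates also reaching it, limit read from the data; inconclusive means meets just one of the two conditions; inactive means meets neither condition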;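 further: plate controls were neutral control median for no effect and positive control median for full effect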
3T3 cytotox = NIH/3T3 (mouse) viability loss; shares compounds with T cruzi growth-1; NIH/3T3 viability, CellTiter-Glo ATP luminescence, 90 h; cytotoxicity (signal decrease), % at 8.35 µM; actives 14% (n = 5,600);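 active means mean signal decrease across replicates above about 35% based on untreated-well scatter, with enough replicates individually passing, limit read from the data; inconclusive means no rule stated though some were filed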;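 further: 0% = median of neutral control wells and 100% = median of positive control wells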
NIH3T3 tox 2 = kills mouse NIH/3T3 fibroblasts; NIH/3T3 viability, CellTiter-Glo ATP luminescence, 90 h; actives 56% (n = 5,600); AID 651744; shares compounds with T cruzi growth-1; inhibition, % at 24.9 µM;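 active means mean loss of cell viability signal at or above a set limit, and enough replicates individually reaching it; inconclusive means meets only the mean limit or only the replicate share; inactive means meets neither condition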;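 further: 0% = median of neutral control wells and 100% = median of positive control wells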
* hit, by the source's call.

Screening CO[C@@H]1CN(C)C(=O)c2ccc(NC(=O)Nc3cc(F)ccc3F)cc2OC[C@@H](C)N(C(=O)c2cnccn2)C[C@H]1C returned Pf Dd2 growth -42 and T cruzi growth-1 5.
CCC(=O)N1CC[C@@H]2[C@H](CO)Nc3ccc(-c4ccc(C(=O)N(C)C)cc4)cc3[C@@H]21 was read as Pf Dd2 growth -12, C diff growth -7, T cruzi growth-1 108*, T cruzi growth-2 101*, T cruzi growth-3 57, 3T3 cytotox 3 and NIH3T3 tox 2 -2.
For COc1ccc(CN(C)C[C@@H]2Oc3ccc(NC(=O)Nc4ccc5c(c4)OCO5)cc3C(=O)N([C@@H](C)CO)C[C@H]2C)cc1 the results were Pf Dd2 growth -3, C diff growth -1 and T cruzi growth-1 -30.
`OC[C@H]1[C@H](c2ccc(-c3ccc(F)cc3)cc2)[C@@H]2CN(CCC(F)(F)F)CCCCN12` gave Pf Dd2 growth -65, C diff growth 36 and T cruzi growth-1 45.
Screening C[C@H](CO)N1C[C@H](C)[C@H](CN(C)C(=O)NC2CCCCC2)Oc2cc(/C=C/c3ccccc3)ccc2S1(=O)=O returned Pf Dd2 growth -33 and C diff growth 8.
C[C@H]1CN([C@@H](C)CO)C(=O)CCCn2cc(nn2)CO[C@@H]1CN(C)C(=O)Nc1cccc(C(F)(F)F)c1 was read as Pf Dd2 growth -7, C diff growth 3 and T cruzi growth-1 28.
For CCCNC(=O)N1[C@H](C#N)[C@H](c2ccc(C3=CCCCC3)cc2)[C@@H]1CO the results were Pf Dd2 growth inconclusive, C diff growth -2, T cruzi growth-1 99*, T cruzi growth-2 101*, T cruzi growth-3 116*, 3T3 cytotox 22 and NIH3T3 tox 2 33*.
C[C@@H]1CN([C@@H](C)CO)C(=O)c2cc(NC(=O)Nc3ccc(C(F)(F)F)cc3)ccc2O[C@@H]1CN(C)Cc1ccc(C(=O)Nc2ccccc2N)cc1 was read as Pf Dd2 growth -69 and T cruzi growth-1 -11.
For CNC[C@H]1Oc2ccc(NC(=O)Nc3ccc(C(F)(F)F)cc3)cc2CC(=O)N([C@H](C)CO)C[C@@H]1C the results were Pf Dd2 growth -4, C diff growth -1 and T cruzi growth-1 43.
C[C@H](CO)N1C[C@H](C)[C@H](CN(C)S(=O)(=O)c2ccc(F)cc2)Oc2ccc(NC(=O)Cn3cnnn3)cc2C1=O was read as Pf Dd2 growth -14, C diff growth -10 and T cruzi growth-1 -2.
CC=Cc1ccc2n(c1=O)C[C@H]1[C@H](CO)[C@@H](C(=O)NCC)[C@@H]2N1C(=O)C1CC1 (mixture of isomers) was read as C diff growth 3 and T cruzi growth-1 -22.
For CC(C)CC#Cc1ccc2c(c1)O[C@H](CN(C)S(=O)(=O)c1cccc(F)c1)[C@H](C)CN([C@H](C)CO)S2(=O)=O the results were Pf Dd2 growth -77, C diff growth 5, T cruzi growth-1 112*, T cruzi growth-2 100*, T cruzi growth-3 116*, 3T3 cytotox 19 and NIH3T3 tox 2 98*.
Screening CCCNC(=O)N(C)C[C@@H]1Oc2cc(C#Cc3cccc(F)c3)ccc2S(=O)(=O)N([C@@H](C)CO)C[C@@H]1C returned Pf Dd2 growth -45, C diff growth -21, T cruzi growth-1 117*, T cruzi growth-2 110*, T cruzi growth-3 47, 3T3 cytotox 32 and NIH3T3 tox 2 83*.
`O=C(Nc1ccc(F)cc1)N1CCCCN2[C@@H](CO)[C@H](c3ccc(-c4cccc(F)c4)cc3)[C@@H]2C1` gave Pf Dd2 growth -30, C diff growth 37, T cruzi growth-1 106*, T cruzi growth-2 95*, T cruzi growth-3 80, 3T3 cytotox 120* and NIH3T3 tox 2 103*.
Screening COc1ccc2c3c(n(C)c2c1)[C@@H](CO)N(Cc1ccc2c(c1)OCO2)CC31CCN(C(C)=O)CC1 returned Pf Dd2 growth -14 and C diff growth -1.
